HT1080NT lethal: qHTS for induction of synthetic lethality in tumor cells producing 2HG: qHTS for the HT-1080-NT fibrosarcoma cell line; Potency, µM (top dose mostly 46.1 µM), for the others: at the top dose activity, negative = less viability, hits mostly cytotoxic; 360,000 compounds, 1.6% hits; HT-1080-NT fibrosarcoma viability, CellTiter-Glo ATP luminescence, 48 h;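 note: NT is the 2HG producing partner of a matched IDH1 knockdown line; potency is the fitted concentration of half-maximal effect; 0% = DMSO-treated cells and -100% = media-only wells without cells; nearly all actives have a fitted effect of over 55% in size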
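Viability of the 2HG-overproducing fibrosarcoma line after 48 hours of compound exposure at 37 degrees C was determined by luminescence with CellTiter-Glo, and concentration-effect curves were then fitted and categorized.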
TDP1 cell CPT: qHTS for Inhibitors of human tyrosyl-DNA phosphodiesterase 1 (TDP1): qHTS in cells in presence of CPT; AID 686979, 2013; chicken DT40 Tdp1-/-;hTDP1 cells + 20 nM CPT, ATP luminescence, 48 h; 420,000 compounds, 12% hits; Potency, µM (top dose mostly 46.2 µM), for inactives: at the top dose activity change, negative = growth inhibition, hits mostly inhibitors; note: potency is the fitted concentration of half-maximal effect; nearly all actives have a fitted effect of over 55% in size
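Chicken DT40 Tdp1-/- cells complemented with human TDP1, 400 cells/well, exposed to compounds plus 20 nM camptothecin for at least 48 h at 37 C; viability read as ATP content by CellTiter-Glo luminescence.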
uPA surface inh: qHTS for Inhibitors of Cell Surface uPA Generation; 330,000 compounds, 0.31% hits; AID 540303, 2011; cell surface uPA generation assay, qHTS; Potency, µM (highest dose often 38.3 µM), for inactives: at the top dose activity change, negative = inhibition, hits mostly inhibitors; active = well fitted inhibition curve with a large enough effect; inconclusive = small, poorly fitted or top-dose-only effect; inactive = no such curve, though single readings can be large or run the other way; tested in mouse RAW 264.7 cells; note: potency is the fitted concentration of half-maximal effect; nearly all actives have a fitted effect of over 55% in size
HT1080 IDH1KD tx: qHTS for induction of synthetic lethality in tumor cells producing 2HG: qHTS for the HT-1080-IDH1KD cell line. AID 686971, 2013. 360,000 compounds, 2% hits. HT-1080 IDH1 knockdown viability, ATP luminescence, 48 h. Potency, µM (titrated, usually from 46.1 µM), inactives show at the top dose activity, negative = toxicity, usual class: cytotoxic;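 note: potency is the fitted concentration of half-maximal effect; 0% = DMSO wells and -100% = cell-free medium wells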
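HT-1080-IDH1KD cells (IDH1 knocked down), 750/well in RPMI with 5% FBS, treated with compound 48 h at 37 degrees C. Viability by CellTiter-Glo luminescence, normalised to DMSO and no-cell wells; concentration-response curves classed.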
IL-1B inflam inh: qHTS for Inhibitors of Inflammasome Signaling: IL-1-beta AlphaLISA Primary Screen | THP-1 LPS/ATP IL-1B secretion, AlphaLISA, 16 h; stronger effect = lower value | activity change, % at 57.5 µM | 360,000 compounds, 4.7% hits | AID 743279, 2014; in the data active = activity change below about -50%; inconclusive = mostly about -30% to -49%
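Secreted IL-1B measured by AlphaLISA bead assay after 16 h compound exposure of THP-1 cells; compounds (final up to 57.5 uM) added 1 h before LPS (250 ng/mL) and ATP (1.25 mM) stimulation; lower signal means less secretion.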
DT40 TDP1 no CPT: qHTS for Inhibitors of human tyrosyl-DNA phosphodiesterase 1 (TDP1): qHTS in cells in absence of CPT; DT40 Tdp1-/- hTDP1 cells, no CPT, ATP luminescence, 48 h; Potency, µM (doses to about 46.2 µM), without a hit: at the top dose activity change, negative = growth inhibition, most hits filed as inhibitors; 420,000 compounds, 15% hits; AID 686978, 2013; note: potency is the fitted concentration of half-maximal effect; nearly all actives have a fitted effect of over 55% in size
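Seeded 400 DT40-hTDP1 cells/well (vehicle DMSO, no 20 nM CPT); pinned compounds; ≥48 hr at 37 °C; CellTiter-Glo luminescence as viability measure.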
The depositor's hits bear a star; ? = inconclusive; / = not tested or not shown. Rows were chosen to be rich in hits. Some 19% of all compounds tested hit in one or more screens of this group. Unless noted, calls come from the whole dose curve; as a rule, active = well fitted curve in the direction sought with a large enough effect; inconclusive = small, poorly fitted or top-dose-only effect, or another doubt; inactive = no such curve, though single readings can be large; an effect the other way counts as inactive or inconclusive. Unless noted, % is set by controls: 0 for no effect and ±100 for the full control effect.

SMILES | HT1080NT lethal | TDP1 cell CPT | uPA surface inh | HT1080 IDH1KD tx | IL-1B inflam inh | DT40 TDP1 no CPT
COc1ccc(-c2nc3ccccc3c(=O)n2-c2nccs2)cc1 | -3% | ? | -4% | 0% | 0 | ?
CC1CCC/C=C/C2CC(O)CC2C(O)/C=C/C(=O)O1 (stereo not given) | ? | 0.29µM* | -16% | ? | -56* | 0.37µM*
CN(C)c1ccc(/C=C/[N+](=O)[O-])cc1 | ? | ? | -4% | 23µM* | -64* | 16µM*
CC(OC(=O)COc1ccc(Nc2ccccc2)cc1)C(=O)N(C)c1ccccc1 (stereo not given) | -1% | ? | 3% | 0% | 2 | ?
O=C(c1cc2ccccn2n1)N1CCC2(CC1)OCCO2 | -2% | -7% | / | 14% | 28 | -11%

Screens: PubChem, National Center for Advancing Translational Sciences (NCATS)
